# Laboratory results taken from the supplement of paper PMC10981050.
# Structures can show the parent of a compound that is named as a salt.
# System: K562
# Assay: cell viability relative to vehicle control; higher = less cytotoxic
# Settings: 10 µM; SRSF2 genotype: SRSF2 wt/wt
# How it was run: (§1)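 Each screen used CRISPR-edited mutant and wild-type clones from four leukaemia lines. Compounds were acoustically dispensed at a single 10 µM dose, and CellTiter-Glo luminescence was read after 48 h with the supernatant first removed. Viability was analysed in Genedata Screener and given as percent of the on-plate vehicle control.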
row,SMILES,cell viability
1,CCn1c(=O)c(-c2ccc(-c3cncs3)cc2Cl)cc2cnc(Nc3ccc(N4CCN(C)CC4)cc3)nc21,74.6%
2,O=P(O)(O)Oc1cccc2ccccc12 [1-Naphthyl phosphate potassium salt],97.8%
3,O=c1c(O)c(-c2ccc(O)cc2)oc2cc(O)cc(O)c12 [Kaempferol],108%
4,"CCC(=O)O[C@]1(C(=O)SCF)[C@H](C)C[C@H]2[C@@H]3C[C@H](F)C4=CC(=O)C=C[C@]4(C)[C@@]3(F)[C@@H](O)C[C@@]21C [Fluticasone propionate (Flonase, Veramyst)]",88%
5,Nc1nc(NC2CC2)cc(-c2cccc(Cl)c2Cl)n1,41.5%
6,CC(C)CCCC(C)C1CCC2C3=CC=C4CC(O)CCC4(C)C3CCC21C (stereo not given) [7-Dehydrocholesterol],96.5%
7,O=C1C(c2[nH]c3ccccc3c2O)=Nc2ccccc21 [Indigo],94.6%
8,CN(CCNc1ccnc2cc(Cl)ccc12)CCNc1ccnc2cc(Cl)ccc12,18.8%
9,COc1ccc2cc(CCC(C)=O)ccc2c1 [Nabumetone],93.8%
10,COc1cc(C=O)ccc1O [Vanillin],99.7%
11,CCC(=O)OCC(=O)[C@@]1(OC(=O)CC)[C@@H](C)C[C@H]2[C@@H]3CCC4=CC(=O)C=C[C@]4(C)[C@@]3(F)[C@@H](O)C[C@@]21C [Betamethasone Dipropionate (Diprolene)],98.8%
12,Cn1nc(C(C)(C)C)cc1C(=O)N[C@@H](Cc1cccc(Cl)c1)C(=O)NCC#N [Cathepsin Inhibitor 1],83.2%
13,CCOC(=O)C1=C(C)NC(C)=C(C(=O)OC)C1c1cccc(Cl)c1Cl (stereo not given) [Felodipine (Plendil)],79.9%
14,CC(C)=CCCC(C)(OC1OC(COC2OCC(O)C(O)C2O)C(O)C(O)C1O)C1CCC2(C)C1C(O)CC1C3(C)CCC(OC4OC(CO)C(O)C(O)C4O)C(C)(C)C3CCC12C (stereo not given) [Gynostemma Extract],102%
15,CCNC(=O)[C@@H]1CCCN1C(=O)[C@H](CCCN=C(N)N)NC(=O)[C@H](CC(C)C)NC(=O)[C@@H](CC(C)C)NC(=O)[C@H](Cc1ccc(O)cc1)NC(=O)[C@H](CO)NC(=O)[C@H](Cc1c[nH]c2ccccc12)NC(=O)[C@H](Cc1cnc[nH]1)NC(=O)[C@@H]1CCC(=O)N1 [S3718 Leuprolide Acetate.cdx],102%
16,Nc1ncnc2c1ncn2C1OC(COP(=O)(O)OP(=O)(O)O)C(O)C1O (stereo not given),107%
17,O=CO [Formate],99%
18,COc1cc2c(=O)c(-c3ccc(O)cc3)coc2cc1O[C@@H]1O[C@H](CO)[C@@H](O)[C@H](O)[C@H]1O [Glycitin],101%
19,Nc1nc(-c2nn(Cc3ccccc3F)c3ncccc23)ncc1C1CC1,95.3%
20,O=C(O)c1cc2cccc([N+](=O)[O-])c2[nH]1,103%
21,C=C1CC[C@H]2O[C@]2(C)CC[C@@H]2[C@@H]1CC2(C)C [Caryophyllene oxide],105%
22,CC(C)c1ccc(C=O)cc1 [4-Isopropylbenzaldehyde],92.4%
23,COC(=O)/C=C/C(=O)OC [Dimethyl Fumarate],94.7%
24,CCc1ccc(-c2nc(CSCC(=O)NCCc3ccccc3)c(C)o2)cc1,94.9%
25,CCCSc1nc(N[C@@H]2C[C@H]2c2ccc(F)c(F)c2)c2nnn([C@@H]3C[C@H](OCCO)[C@@H](O)[C@H]3O)c2n1 [Ticagrelor],70.3%
26,O=C(O)C(=O)O [Oxalic acid],90%
27,CN1C(C(=O)Nc2ccccn2)=C(O)c2sccc2S1(=O)=O [Tenoxicam(Mobiflex)],102%
28,O=C(CCNC(=O)c1ccc(OC(F)(F)F)cc1)N[C@@H]1CCCc2ccccc21,91.3%
29,NC1(C(=O)N[C@@H](CCO)c2ccc(Cl)cc2)CCN(c2ncnc3[nH]ccc23)CC1,79%
30,COc1ccc(Oc2cc(C)c(-c3csc(NC(=O)c4ccncc4)n3)c(C)c2)cc1,36.9%

# System: MARIMO
# Assay: as above
# Settings: 10 µM; SRSF2 genotype: SRSF2 P95H/wt
# How it was run: as §1
row,SMILES,cell viability
1,COc1ccc2cc3[n+](cc2c1OC)CCc1cc2c(cc1-3)OCO2 [Berberine Sulfate],66.7%
2,CO/N=C(\C(=O)N[C@@H]1C(=O)N2C(C(=O)[O-])=C(C[n+]3ccn4ncccc43)CS[C@H]12)c1nsc(N)n1 [Cefozopran hydrochloride],100%
3,O=C1NC(=O)/C(=C/c2cccc(C(F)(F)F)c2)S1,105%
4,CC(C)NCC(O)c1ccc(O)c(O)c1 (stereo not given) [Isoprenaline hydrochloride],98.4%
5,CC(C)C(C)C(O)C(O)C(C)C1CCC2C3COC(=O)C4CC(O)C(O)CC4(C)C3CCC12C (stereo not given) [Brassinolide],107%
6,O=c1c(-c2ccc(O)cc2)coc2cc(O[C@@H]3O[C@H](CO)[C@@H](O)[C@H](O)[C@H]3O)cc(O)c12 [Genistin (Genistoside)],94.6%
7,C[C@H]1[C@@H](O)O[C@@H]2O[C@@]3(C)CC[C@H]4[C@H](C)CC[C@@H]1[C@@]24OO3 [Dihydroartemisinin (DHA)],25%
8,Nc1ncnc2c1ncn2C(C=O)OC(C=O)CO (stereo not given) [Adenosine Dialdehyde (ADOX)],60.7%
9,COc1nc2ccc(Br)cc2cc1[C@@H](c1ccccc1)[C@@](O)(CCN(C)C)c1cccc2ccccc12 [Bedaquiline],70.4%
10,CO[C@@H]1[C@@H](OC)[C@H](C)[C@@](O)(CC(=O)O)O[C@H]1[C@H](C)[C@H]1O[C@@]2(CC[C@@](C)([C@H]3CC[C@@](C)([C@@H]4O[C@@H]([C@H]5O[C@](C)(O)[C@H](C)C[C@@H]5C)C[C@@H]4O[C@@H]4C[C@H](OC)[C@@H](OC)[C@H](C)O4)O3)O2)C[C@H](O)[C@H]1C [Maduramycin Ammonium],22.7%
11,CCn1c(=O)c(-c2ccc(-c3cncs3)cc2Cl)cc2cnc(Nc3ccc(N4CCN(C)CC4)cc3)nc21,75.6%
12,O=P(O)(O)Oc1cccc2ccccc12 [1-Naphthyl phosphate potassium salt],87.5%
13,O=c1c(O)c(-c2ccc(O)cc2)oc2cc(O)cc(O)c12 [Kaempferol],98.1%
14,"CCC(=O)O[C@]1(C(=O)SCF)[C@H](C)C[C@H]2[C@@H]3C[C@H](F)C4=CC(=O)C=C[C@]4(C)[C@@]3(F)[C@@H](O)C[C@@]21C [Fluticasone propionate (Flonase, Veramyst)]",87.8%
15,Nc1nc(NC2CC2)cc(-c2cccc(Cl)c2Cl)n1,41.3%
16,CC(C)CCCC(C)C1CCC2C3=CC=C4CC(O)CCC4(C)C3CCC21C (stereo not given) [7-Dehydrocholesterol],87.6%
17,O=C1C(c2[nH]c3ccccc3c2O)=Nc2ccccc21 [Indigo],100%
18,CN(CCNc1ccnc2cc(Cl)ccc12)CCNc1ccnc2cc(Cl)ccc12,19.4%
19,COc1ccc2cc(CCC(C)=O)ccc2c1 [Nabumetone],97.1%
20,COc1cc(C=O)ccc1O [Vanillin],102%

row,SMILES,cell viability
1,CCC(=O)OCC(=O)[C@@]1(OC(=O)CC)[C@@H](C)C[C@H]2[C@@H]3CCC4=CC(=O)C=C[C@]4(C)[C@@]3(F)[C@@H](O)C[C@@]21C [Betamethasone Dipropionate (Diprolene)],106%
2,Cn1nc(C(C)(C)C)cc1C(=O)N[C@@H](Cc1cccc(Cl)c1)C(=O)NCC#N [Cathepsin Inhibitor 1],93.1%
3,CCOC(=O)C1=C(C)NC(C)=C(C(=O)OC)C1c1cccc(Cl)c1Cl (stereo not given) [Felodipine (Plendil)],79.2%
4,CC(C)=CCCC(C)(OC1OC(COC2OCC(O)C(O)C2O)C(O)C(O)C1O)C1CCC2(C)C1C(O)CC1C3(C)CCC(OC4OC(CO)C(O)C(O)C4O)C(C)(C)C3CCC12C (stereo not given) [Gynostemma Extract],108%
5,CCNC(=O)[C@@H]1CCCN1C(=O)[C@H](CCCN=C(N)N)NC(=O)[C@H](CC(C)C)NC(=O)[C@@H](CC(C)C)NC(=O)[C@H](Cc1ccc(O)cc1)NC(=O)[C@H](CO)NC(=O)[C@H](Cc1c[nH]c2ccccc12)NC(=O)[C@H](Cc1cnc[nH]1)NC(=O)[C@@H]1CCC(=O)N1 [S3718 Leuprolide Acetate.cdx],110%
6,Nc1ncnc2c1ncn2C1OC(COP(=O)(O)OP(=O)(O)O)C(O)C1O (stereo not given),91.2%
7,O=CO [Formate],97.5%
8,COc1cc2c(=O)c(-c3ccc(O)cc3)coc2cc1O[C@@H]1O[C@H](CO)[C@@H](O)[C@H](O)[C@H]1O [Glycitin],95.2%
9,Nc1nc(-c2nn(Cc3ccccc3F)c3ncccc23)ncc1C1CC1,103%
10,O=C(O)c1cc2cccc([N+](=O)[O-])c2[nH]1,98.9%
11,C=C1CC[C@H]2O[C@]2(C)CC[C@@H]2[C@@H]1CC2(C)C [Caryophyllene oxide],102%
12,CC(C)c1ccc(C=O)cc1 [4-Isopropylbenzaldehyde],94.5%
13,COC(=O)/C=C/C(=O)OC [Dimethyl Fumarate],103%
14,CCc1ccc(-c2nc(CSCC(=O)NCCc3ccccc3)c(C)o2)cc1,84.1%
15,CCCSc1nc(N[C@@H]2C[C@H]2c2ccc(F)c(F)c2)c2nnn([C@@H]3C[C@H](OCCO)[C@@H](O)[C@H]3O)c2n1 [Ticagrelor],86.9%
16,O=C(O)C(=O)O [Oxalic acid],95.8%
17,CN1C(C(=O)Nc2ccccn2)=C(O)c2sccc2S1(=O)=O [Tenoxicam(Mobiflex)],107%
18,O=C(CCNC(=O)c1ccc(OC(F)(F)F)cc1)N[C@@H]1CCCc2ccccc21,96%
19,NC1(C(=O)N[C@@H](CCO)c2ccc(Cl)cc2)CCN(c2ncnc3[nH]ccc23)CC1,66.6%
20,COc1ccc(Oc2cc(C)c(-c3csc(NC(=O)c4ccncc4)n3)c(C)c2)cc1,37.8%
